# Experimental data as given in article PMC5540273 (PLoS ONE, 2017).
# Assays:
# Conditions in all cases: concentration: 1 μM, replicates: in singlicate; n = 1
# CAMK2D = system: CAMK2D
# CAMK2G = system: CAMK2G
# CAMK4 = system: CAMK4
# CAMKK1 = system: CAMKK1
# CAMKK2 = system: CAMKK2
# CASK = system: CASK
# CDC2L1 = system: T1, CDC2L1
# T1 construct: gene CDK11B
# CDC2L2 = system: CDC2L2
# CDC2L5 = system: T2, CDC2L5
# T2 construct: gene CDK13
# CDK11 = system: T3, CDK11
# T3 construct: gene CDK19
# CDK2 = system: CDK2
# CDK3 = system: CDK3
# CDK4-cyclinD1 = system: CDK4-cyclinD1
# CDK4-cyclinD3 = system: CDK4-cyclinD3
# CDK4 = system: CDK4
# CDK5 = system: CDK5
# CDK7 = system: CDK7
# CDK8 = system: CDK8
# CDK9 = system: CDK9
# CDKL1 = system: CDKL1
# 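Note: KINOMEscan kinase panel screen.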
SMILES,%Inh (CAMK2D) [%],%Inh (CAMK2G) [%],%Inh (CAMK4) [%],%Inh (CAMKK1) [%],%Inh (CAMKK2) [%],%Inh (CASK) [%],%Inh (CDC2L1) [%],%Inh (CDC2L2) [%],%Inh (CDC2L5) [%],%Inh (CDK11) [%],%Inh (CDK2) [%],%Inh (CDK3) [%],%Inh (CDK4-cyclinD1) [%],%Inh (CDK4-cyclinD3) [%],%Inh (CDK4) [%],%Inh (CDK5) [%],%Inh (CDK7) [%],%Inh (CDK8) [%],%Inh (CDK9) [%],%Inh (CDKL1) [%]
CN1c2ccc(-c3ccc(C(=O)NCCO)cc3)cc2-c2[nH]ncc2S1(=O)=O,24,21,0,22,37,48,0,0,2,11,2,0,20,12,0,0,32,0,0,22
O=C(NCCCN1CCCC1=O)c1cnc(NCc2cc(Cl)ccc2Cl)nc1NC1CCNCC1,0,0,0,4,1,78,0,0,0,4,0,2,0,0,0,11,33,0,0,3
Cl.c1ccc(Cn2ncc3cc(Nc4ncnc5ccccc45)ccc32)cc1 [GW273749],31,25,0,3,32,5,0,19,0,4,7,0,0,11,15,0,1,0,0,0
Cl.Fc1ccccc1COc1ccc(Nc2ncnc3ccc(-c4nnc(C(F)(F)F)o4)cc23)cc1Cl [GW424170],0,14,0,1,10,0,0,15,0,2,0,0,0,0,26,0,0,29,0,3
FC(F)(F)c1cc(Nc2nccc(-c3c(-c4ccc(Cl)cc4)nn4ncccc34)n2)ccc1Cl [GW829351],0,0,0,2,0,11,0,0,0,0,0,34,0,0,0,0,0,58,0,0
Cc1cc(N2CCC(NS(=O)(=O)c3ccc(F)cc3)CC2)nc(Nc2cccc(C#N)c2)n1.O=C(O)C(F)(F)F [GSK1653537],3,1,0,5,0,0,0,0,0,0,4,0,0,0,5,0,0,10,0,0
COc1ccc(NC(=O)Nc2ccc(C)c(-c3ccc(C(=O)Nc4ccncc4)cc3)c2)cc1 [GSK1398475],0,22,0,3,20,0,0,34,0,4,0,0,0,9,7,0,0,40,0,1
Cc1ccc(O)cc1Nc1cc(C(F)(F)F)nc2ccc(-c3ccncc3)cc12 [GW630823],2,16,0,11,16,1,17,0,0,0,5,0,0,0,0,0,0,0,5,20
CS(=O)(=O)CCNCc1ccc(-c2ccc3ncnc(Nc4ccc(OCc5ccccc5)c(Cl)c4)c3c2)o1.Cl [GW574783],4,11,0,0,0,3,0,0,0,15,5,10,21,0,0,0,0,43,0,0
CN1CCC(n2cnc(-c3ccc(F)cc3)c2-c2ccnc(NC3CCNCC3)n2)CC1 [SB-229482],7,0,7,14,26,20,0,8,31,0,0,0,33,11,44,4,30,11,0,0
